Measured values taken from PubChem BioAssay (NCI).
Compounds without any hit were thinned out: in the full panel of roughly 79,000, 15% have a hit. Activity calls are given as the source filed them. Cut-off read from the data, not from the text of the source: active = growth inhibition above about 70%; inactive = the rest.

Assay: NCI Yeast Anticancer Drug Screen. Data for the cln2 rad14 strain (AID 165);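 note: 0% = growth equal to vehicle treated cultures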
Conditions: S. cerevisiae cln2 rad14 strain, at 50.0 µM (retest, dose inferred, filed as 5.0), hits give high values
In short: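 Test compounds were added to cln2 rad14 yeast cultures; inhibition of growth was then determined by comparison with vehicle treatment.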

SMILES	growth inhibition
Cc1ccc(O)c(C(c2cc(C)ccc2O)c2ccccc2Cl)c1	99% (active)
O=c1ssc(=Nc2ccc(Cl)cc2)n1-c1ccc(Cl)cc1	99% (active)
CC(=O)OC1CCC2(C)C(CCC3C4=CCC(C5COC(=O)C5)C4(C)CCC32)C1 (stereo not given)	89% (active)
CCN(CC)CCCC(C)Nc1cc(F)cc2cccnc12 (stereo not given)	30% (inactive)
CC1CN(CCCN2c3ccccc3Sc3ccc(Cl)cc32)C(C)(C)C1 (stereo not given)	99% (active)
O=S(=O)(O)c1ccc2c(c1)C1C(C3C2C2(Cl)C(Cl)=C(Cl)C3(Cl)C2(Cl)Cl)C2(Cl)C(Cl)=C(Cl)C1(Cl)C2(Cl)Cl (stereo not given)	89% (active)
OC(CN1CCC(c2ccccc2)CC1)c1ccc(Br)cc1 (stereo not given)	77% (active)
CCOC(=O)/C(C#N)=C\c1cccc2ccccc12	27% (inactive)
COc1ccc2c(c1)CCC(N1CCCC(O)C1)C2 (stereo not given)	99% (active)
COc1cccc(N2CCN(CC(O)COc3cc4c(c5c3CCCC5)CCCC4)CC2)c1 (stereo not given)	94% (active)
CC(=O)Oc1ccc(Cl)cc1Cc1cc(Cl)ccc1OC(C)=O	94% (active)
CC(O)c1c2c(cc3c1CC1(C3)Cc3cc4c(c(C(C)O)c3C1)CCC4)CCC2 (stereo not given)	97% (active)
O=c1c2ccccc2nc(-c2ccccc2)n1NC(=S)Nc1ccc(Cl)cc1[N+](=O)[O-]	14% (inactive)
O=C(CCCN1CCc2[nH]c3cc(F)ccc3c2C1)c1ccc(F)cc1	94% (active)
OC(C(=Nc1ccccc1)c1ccccc1)c1ccccc1 (stereo not given)	98% (active)
N#CC1CCCC(Cc2ccccc2)(c2ccccc2)C1=O (stereo not given)	70% (active)
CC(OC(=O)Nc1cccc(Cl)c1)c1ccccc1 (stereo not given)	99% (active)
O=C(O)/C=C/c1c2ccccc2cc2ccccc12	96% (active)
Cc1c[nH]c2c(O)cc3c(c12)[C@H](CCl)CN3C(=O)c1cc2cc(NC(=O)Nc3ccc4[nH]c(C(=O)N5C[C@@H](CCl)c6c5cc(O)c5[nH]cc(C)c65)cc4c3)ccc2[nH]1	34% (inactive)
Cc1ccc(S(=O)(=O)OC(C=O)C(O)C(O)COC(c2ccccc2)(c2ccccc2)c2ccccc2)cc1 (stereo not given)	99% (active)

SMILES	growth inhibition
COc1cc2c(cc1C(C)C)CCC1C(C)(C#N)CCCC21C (stereo not given)	-22% (inactive)
Fc1ccc(NC(=S)SCc2ccc(Cl)c(Cl)c2)c(F)c1	97% (active)
COC(=O)/C=C(\NC1CC(OC2C[C@](O)(C(C)=O)Cc3c(O)c4c(c(O)c32)C(=O)c2c(OC)cccc2C4=O)OC(C)C1O)C(=O)OC (stereo not given in full)	96% (active)
O=C1CSC(=S)N1c1ccc(F)cc1F	16% (inactive)
CS(=O)(=O)OCCN(CCOS(C)(=O)=O)c1ccc(C=Nc2ccc3ccccc3c2)c(Cl)c1	-9% (inactive)
CN(C)C(=O)Nc1ccc(Cc2ccc(NC(=O)N(C)C)cc2)cc1	-4% (inactive)
O=c1c(Cl)c(Cl)c(=O)c2sc3cc(Cl)ccc3[nH]c1=2	7% (inactive)
O=S(=O)(O)C(O)c1ccc2ccc3cccc4ccc1c2c34 (stereo not given)	84% (active)
N#Cc1cc([N+](=O)[O-])ccc1NC(=O)/C(=N/N)C(C(=O)c1ccc(Cl)c(Cl)c1)C1OC(=O)c2ccccc21 (stereo not given)	1% (inactive)
O=C(Nc1ccc(Cl)c(Cl)c1Cl)Oc1c(Cl)c(Cl)c(Cl)c(Cl)c1Cl	99% (active)
O=[N+]([O-])c1cc(Cl)cc2c1nc(NCCO)c1ccccc12	79% (active)
CCNc1nc(C(F)(F)F)nc2nc[nH]c12	0% (inactive)
CC1CCN(CCOC(=O)C(c2ccccc2)C2C=CCCC2)C1 (stereo not given)	37% (inactive)
CCOC(=O)c1c(N)sc2c1CCCCC2	-52% (inactive)
CC(C(O)Cc1ccccc1)N(C)N=Nc1ccc([N+](=O)[O-])cc1 (stereo not given)	86% (active)
O=[N+]([O-])c1ccc(/C=c2\sc3scc(-c4ccc([N+](=O)[O-])cc4)[n+]3\c2=C/c2ccc([N+](=O)[O-])cc2)cc1	99% (active)
Oc1cc(C(c2ccccc2)c2ccccc2)c2ccccc2c1O	0% (inactive)
CC1=CC2OC3CC4OC(=O)/C=C/C=C/C(C(C)O)OCC(=O)C(C)CC(=O)OCC2(CC1)C4(C)C31CO1 (stereo not given)	99% (active)
CC(NNC(=S)N1CCCCCC1)c1cc2ccccc2cn1 (stereo not given)	91% (active)
CC(C)C1=CC23CCC4C(C)(C(=O)O)CCCC4(C)C2CC1C1C(=O)C=CC(=O)C13 (stereo not given)	96% (active)
